Inconclusive results are not listed. Active and inactive are the calls of the source. How the source made its calls, unless noted: active means hit-call score of the fitted dose curve at least 0.9, where 1 is the maximum; inconclusive means response in the unintended direction; inactive means score below 0.9.

Data on 32 molecules can be found in PubChem BioAssay (EPA / NIEHS).

For experiment [1], the target named is Estrogen receptor beta (Homo sapiens) (UniProt Q92731). Put plainly: OT_ER_ERbERb_1440: Odyssey Thera (OT) 24-hour HEK293T Protein-Complementation Assay for Estrogen Receptor-beta/-beta Homodimer (AID 2283380).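 Further: scored as signal increase over DMSO baseline for both agonists and antagonists.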 In short, it runs like this: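 HEK293T cells stably expressing ER beta LBD (aa 310-547) homodimer fragment-complementation reporter, dosed 24 h. Cells formaldehyde-fixed, Draq5-stained; gain in nuclear (agonist) or nuclear plus cytoplasmic (antagonist) fluorescence versus DMSO read by laser scanning cytometry.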

The target in experiment [2] is Bile acid receptor (Homo sapiens) (UniProt Q96RI1). Nature of the experiment: OT_FXR_FXRSRC1_0480: Odyssey Thera (OT) 8-hour HEK293T Protein-Complementation Assay for Farnesoid X receptor/SRC-1 Co-activator (AID 2283383). A digest of the protocol: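 Human kidney HEK293T cells carried FXR/SRC-1 fragment-complementation constructs. Compounds were added and incubated 8 h. Reporter reassembly upon receptor–co-activator interaction was then quantified by fluorescence, with curves fitted in the positive direction relative to DMSO.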

The target in experiment [3] is Retinoic acid receptor RXR-alpha (Homo sapiens) (UniProt P19793). Put plainly: OT_NURR1_NURR1RXRa_1440: Odyssey Thera (OT) 24-hour HEK293T Protein Complementation Assay for Nurr1/retinoid X receptor (RXR) (AID 2283386). A digest of the protocol:
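Interaction of Nurr1 with RXRα brings fused reporter fragments together in human HEK293T cells, restoring a functional reporter. Fluorescence intensity is measured 24 h after chemical treatment, and values are analysed in the positive direction against DMSO.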

The target of experiment [4] is Bile acid receptor (Homo sapiens) (UniProt Q96RI1). Nature of the experiment: OT_FXR_FXRSRC1_1440: Odyssey Thera (OT) 24-hour HEK293T Protein-Complementation Assay for Farnesoid X receptor/SRC-1 Co-activator (AID 2283384). A digest of the protocol:
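Compounds are applied to human kidney HEK293T cells expressing bait and prey fused to reporter protein fragments; after 24 h, reconstituted reporter fluorescence is measured. Activity is fitted as signal gain over DMSO.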

Experiment [5] addresses Retinoic acid receptor RXR-alpha (Homo sapiens) (UniProt P19793). Nature of the experiment: OT_NURR1_NURR1RXRa_0480: Odyssey Thera (OT) 8-hour HEK293T Protein Complementation Assay for Nurr1/retinoid X receptor (RXR) (AID 2283385). A digest of the protocol:
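8 h compound exposure, HEK293T; Nurr1/RXRα fragment complementation; fluorescence intensity; positive fitting direction vs DMSO baseline.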

For experiment [6], the target named is Peroxisome proliferator-activated receptor gamma (Homo sapiens) (UniProt P37231). Nature of the experiment: OT_PPARg_PPARgSRC1_0480: Odyssey Thera (OT) 8-hour Protein-Complementation Assay for Peroxisome Proliferator-activated Receptor Gamma / SRC-1 Co-activator (AID 2283387).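 Further: nuclear to cytoplasmic split Venus YFP fluorescence ratio reporting PPARg SRC-1 interaction.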 A digest of the protocol:
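Split-YFP (IFP1/IFP2) PPARg/SRC-1 reporter, HEK293T, 37 °C, 5% CO2; 8 h compound; formaldehyde fix + Draq5; high-content imaging, N/C ratio, ≥350 cells/image, positive direction vs DMSO.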

Experiment [7] has the same target. Nature of the experiment: OT_PPARg_PPARgSRC1_1440: Odyssey Thera (OT) 24-hour Protein-Complementation Assay for Peroxisome Proliferator-activated Receptor Gamma/ SRC-1 Co-activator (AID 2283388).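 Further: nuclear to cytoplasmic ratio of reconstituted Venus YFP fluorescence in fixed imaged cells.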 In short, it runs like this: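 Transient HEK293T, YFP fragments 1-158/159-239 (mutant IFP1/IFP2) fused to PPARg/SRC-1; 24 h dosing; fix 4% formaldehyde, Draq5; Opera imaging 488/635 nm; N/C ratio, gain vs DMSO.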

For experiment [8], the target named is human Norepinephrine Transporter (NET), SLC6A2 (gene 6530) (UniProt P23975). Put plainly: NVS_TR_hNET: NovaScreen (NVS) Transporter Assay for human Norepinephrine Transporter (NET) (AID 2283377).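 Further: displacement of radioligand from human NET seen as loss of scintillation signal.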 In short, it runs like this: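 Cell-free radioligand binding using CHO-derived membrane protein expressing human NET, read by filter scintillation counting 1 h after dosing; loss of signal vs DMSO. Initial duplicate screen at 25 uM, actives retested in concentration series.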

Experiment [9] deals with Estrogen receptor (Homo sapiens) (UniProt P03372). Put plainly: OT_ERa_GFPERaERE_0480: Odyssey Thera (OT) 8-hour HeLa Transcription Induction Assay for Estrogen Receptor (AID 2283381; active means hit-call score of the fitted dose curve at least 0.9, where 1 is the maximum; inactive means score below 0.9). A digest of the protocol: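 Fluorescent reporter signal, imaged by microscopy and scored with image-analysis algorithms, was taken 8 h after chemical dosing of HeLa cells; activity was fitted upward relative to DMSO.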

For experiment [10] the target is unchanged. Put plainly: OT_ERa_GFPERaERE_0120: Odyssey Thera (OT) 2-hour HeLa Transcription Induction Assay for Estrogen Receptor (AID 2283382). A digest of the protocol: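 HeLa, 384-well, 2 h chemical exposure; GFP reporter induction (ERE), fluorescence microscopy; high content image analysis; positive fitting direction vs DMSO.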

Estrogen receptor beta (Homo sapiens), sequence (Q92731 whole entry, looked up, the tested form may be a part): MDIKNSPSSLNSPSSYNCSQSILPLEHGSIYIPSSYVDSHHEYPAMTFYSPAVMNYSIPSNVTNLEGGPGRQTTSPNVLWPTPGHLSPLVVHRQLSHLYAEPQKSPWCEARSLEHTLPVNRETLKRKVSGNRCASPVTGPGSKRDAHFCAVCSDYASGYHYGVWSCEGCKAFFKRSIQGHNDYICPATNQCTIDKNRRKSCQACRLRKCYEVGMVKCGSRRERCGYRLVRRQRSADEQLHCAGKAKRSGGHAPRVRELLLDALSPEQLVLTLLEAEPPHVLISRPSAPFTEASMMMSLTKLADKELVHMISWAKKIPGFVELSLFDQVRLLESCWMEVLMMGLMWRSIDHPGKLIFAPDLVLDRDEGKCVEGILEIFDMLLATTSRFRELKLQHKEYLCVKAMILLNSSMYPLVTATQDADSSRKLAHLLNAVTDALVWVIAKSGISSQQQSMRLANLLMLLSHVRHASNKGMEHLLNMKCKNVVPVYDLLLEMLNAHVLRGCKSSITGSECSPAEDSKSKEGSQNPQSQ
Bile acid receptor (Homo sapiens), sequence (Q96RI1 whole entry, looked up, the tested form may be a part): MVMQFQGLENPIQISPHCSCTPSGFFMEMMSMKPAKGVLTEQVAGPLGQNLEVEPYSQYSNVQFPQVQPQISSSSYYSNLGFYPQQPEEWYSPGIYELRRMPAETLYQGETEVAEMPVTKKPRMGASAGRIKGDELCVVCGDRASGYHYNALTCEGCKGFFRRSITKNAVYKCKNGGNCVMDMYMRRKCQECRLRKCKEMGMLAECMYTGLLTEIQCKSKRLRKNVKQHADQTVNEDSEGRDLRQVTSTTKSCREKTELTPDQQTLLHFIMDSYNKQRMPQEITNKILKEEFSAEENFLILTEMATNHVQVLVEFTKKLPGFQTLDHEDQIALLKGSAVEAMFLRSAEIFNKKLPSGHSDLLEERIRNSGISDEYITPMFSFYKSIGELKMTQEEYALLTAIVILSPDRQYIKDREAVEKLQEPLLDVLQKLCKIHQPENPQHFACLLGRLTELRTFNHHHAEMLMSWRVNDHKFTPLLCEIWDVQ
Peroxisome proliferator-activated receptor gamma (Homo sapiens), sequence (P37231 whole entry, looked up): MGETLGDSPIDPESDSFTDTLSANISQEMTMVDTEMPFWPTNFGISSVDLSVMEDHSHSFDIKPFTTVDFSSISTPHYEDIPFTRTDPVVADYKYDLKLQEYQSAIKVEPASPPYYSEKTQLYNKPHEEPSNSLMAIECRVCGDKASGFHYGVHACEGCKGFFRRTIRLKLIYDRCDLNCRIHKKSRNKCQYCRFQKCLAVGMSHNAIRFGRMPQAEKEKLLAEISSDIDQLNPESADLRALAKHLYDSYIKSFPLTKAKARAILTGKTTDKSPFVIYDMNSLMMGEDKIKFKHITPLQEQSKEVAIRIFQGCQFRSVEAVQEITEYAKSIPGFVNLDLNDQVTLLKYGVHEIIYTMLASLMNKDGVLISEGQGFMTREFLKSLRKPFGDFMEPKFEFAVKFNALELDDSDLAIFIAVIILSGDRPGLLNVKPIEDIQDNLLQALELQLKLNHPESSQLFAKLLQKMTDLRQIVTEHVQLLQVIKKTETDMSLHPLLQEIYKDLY
Retinoic acid receptor RXR-alpha (Homo sapiens), sequence (P19793 whole entry, looked up, the tested form may be a part): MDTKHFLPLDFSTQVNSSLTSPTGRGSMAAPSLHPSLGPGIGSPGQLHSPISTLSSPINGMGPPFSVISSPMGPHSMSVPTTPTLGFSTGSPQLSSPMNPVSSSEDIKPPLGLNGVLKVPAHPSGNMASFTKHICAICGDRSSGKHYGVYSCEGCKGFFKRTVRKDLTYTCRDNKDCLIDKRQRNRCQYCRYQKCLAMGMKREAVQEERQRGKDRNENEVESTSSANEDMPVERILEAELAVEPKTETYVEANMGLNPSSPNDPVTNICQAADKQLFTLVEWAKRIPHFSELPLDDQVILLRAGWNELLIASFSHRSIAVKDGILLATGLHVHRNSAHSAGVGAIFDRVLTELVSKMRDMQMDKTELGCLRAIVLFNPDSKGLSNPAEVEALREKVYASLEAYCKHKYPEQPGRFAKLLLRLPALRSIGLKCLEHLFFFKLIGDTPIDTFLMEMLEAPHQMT
Estrogen receptor (Homo sapiens), sequence (P03372 whole entry, looked up): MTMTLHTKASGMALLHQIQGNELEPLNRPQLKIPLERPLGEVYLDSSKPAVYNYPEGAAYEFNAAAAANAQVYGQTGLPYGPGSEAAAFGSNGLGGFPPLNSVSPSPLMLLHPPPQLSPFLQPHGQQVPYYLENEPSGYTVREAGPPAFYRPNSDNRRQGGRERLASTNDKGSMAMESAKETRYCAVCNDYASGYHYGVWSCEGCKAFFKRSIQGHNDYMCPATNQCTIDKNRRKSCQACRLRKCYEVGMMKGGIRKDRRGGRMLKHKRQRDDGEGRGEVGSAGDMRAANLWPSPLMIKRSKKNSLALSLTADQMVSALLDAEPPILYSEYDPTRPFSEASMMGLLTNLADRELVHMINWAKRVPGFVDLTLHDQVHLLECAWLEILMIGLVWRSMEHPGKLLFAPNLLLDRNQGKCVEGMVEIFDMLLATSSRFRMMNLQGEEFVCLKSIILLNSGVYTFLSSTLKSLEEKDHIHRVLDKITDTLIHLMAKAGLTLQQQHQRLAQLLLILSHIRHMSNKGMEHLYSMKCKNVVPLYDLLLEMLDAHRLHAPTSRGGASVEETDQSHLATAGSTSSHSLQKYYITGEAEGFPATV
human Norepinephrine Transporter (NET), SLC6A2 (gene 6530), sequence (P23975 whole entry, looked up): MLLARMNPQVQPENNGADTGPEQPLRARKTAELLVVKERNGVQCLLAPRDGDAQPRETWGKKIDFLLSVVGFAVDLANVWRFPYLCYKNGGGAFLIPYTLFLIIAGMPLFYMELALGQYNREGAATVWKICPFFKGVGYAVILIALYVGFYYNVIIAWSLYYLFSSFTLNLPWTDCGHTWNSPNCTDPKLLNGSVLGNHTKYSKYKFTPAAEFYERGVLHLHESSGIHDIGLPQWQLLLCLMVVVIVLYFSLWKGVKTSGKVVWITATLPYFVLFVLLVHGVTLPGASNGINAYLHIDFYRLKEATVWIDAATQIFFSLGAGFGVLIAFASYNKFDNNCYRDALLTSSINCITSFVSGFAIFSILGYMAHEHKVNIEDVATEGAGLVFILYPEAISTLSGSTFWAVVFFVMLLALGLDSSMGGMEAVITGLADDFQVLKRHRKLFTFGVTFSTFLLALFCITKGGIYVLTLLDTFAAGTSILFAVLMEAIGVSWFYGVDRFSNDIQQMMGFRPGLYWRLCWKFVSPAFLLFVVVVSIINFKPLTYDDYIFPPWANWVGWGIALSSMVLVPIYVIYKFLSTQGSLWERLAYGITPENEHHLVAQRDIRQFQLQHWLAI

For the molecule `COS(=O)(=O)O`, the call in [1], in [2] and in experiment [3] was inactive.

`Cc1cc(=O)oc2cc(N(C)C)ccc12`: the outcome in experiment [1], in experiment [5], in experiment [6] and in experiment [7] was inactive. The AC50 in experiment [2] and in [4] was 50 µM (active) each time.

Regarding `CCCCCCC(=O)c1ccccc1`, the call in experiment [1], in experiment [2], in [4], in experiment [5], in experiment [6] and in [7] was inactive.

Turning to `O=[N+]([O-])c1ccc(O)cc1C(F)(F)F`, the AC50 in experiment [1] is 68.4 µM (active); in experiment [4] it was 77.1 µM (active). For the same molecule, the molecule was called inactive in experiment [2], in experiment [6] and in experiment [7].

Turning to `CC=Cc1ccc(OCC)c(O)c1`, in [8], the AC50 is 5.31 µM (active).

As to `C=CC(=O)OCCCC`, the molecule was called inactive in experiment [1], in experiment [2], in experiment [4], in [5] and in experiment [3].

As to `CC(C)CCOC(=O)c1ccccc1`, the molecule was classed as inactive in experiment [2], in experiment [3], in experiment [6] and in experiment [7].

Consider `CS(C)=O`, for which the molecule was classed as inactive in experiment [4], in experiment [5], in experiment [3], in experiment [6] and in experiment [7].

Regarding `O=C(O)CCCCCCCCC(=O)O`, the outcome in experiment [5], in experiment [6] and in experiment [7] was inactive.

Regarding `COCCOCCOCCO`, the molecule was classed as inactive in [5].

Turning to `OCC(O)c1ccccc1` (stereo not given), the result in experiment [9], in experiment [10] and in experiment [5] was inactive.

As for `OCC#CCO`, the outcome in [1], in [6] and in experiment [7] was inactive.

On to `CCCCCC(=O)CC`, for which the molecule was classed as inactive in experiment [5], in experiment [3], in experiment [6] and in [7].

Consider `CCCCC1CCC(O)CC1` (stereo not given), for which the call in experiment [2], in experiment [4], in experiment [5], in [6] and in experiment [7] was inactive.

For the molecule `COC(=O)c1ccc(C)cc1C1=NC(C)(C(C)C)C(=O)N1` (stereo not given) (tested in a mixture with another compound), the outcome in experiment [1], in [5], in experiment [6] and in experiment [7] was inactive.

As to `ON=C1CCCCC1`, the outcome in experiment [1], in experiment [5], in experiment [3], in experiment [6] and in experiment [7] was inactive.

Take `CCCC(C)=O`: the molecule was called inactive in [2], in [4], in [5], in experiment [6] and in experiment [7].

For the molecule `O=C(c1ccccc1)C(O)c1ccccc1` (stereo not given), the call in experiment [1], in [6] and in [7] was inactive.

For `CC(C)CC(C)CC(O)CC(C)C` (stereo not given), the molecule was classed as inactive in experiment [2], in experiment [4], in experiment [6] and in experiment [7].

`CCNCCO`: the molecule was called inactive in experiment [4], in [6] and in experiment [7].

As to `CCCCCC(C)=O`, the outcome in experiment [1], in [5], in [6] and in experiment [7] was inactive.

For `CC(C)Nc1nc(N)nc(Cl)n1`, the outcome in experiment [1], in experiment [5], in experiment [6] and in experiment [7] was inactive.

As for `CCCCCCC(CO)CCCC` (stereo not given), the molecule was called inactive in experiment [5], in experiment [3], in experiment [6] and in [7].

In the case of `CCCOCCO`, the call in experiment [4], in experiment [3], in [6] and in [7] was inactive.

As for `CC1CC(O)CC(C)(C)C1` (stereo not given), the call in experiment [1], in experiment [4], in experiment [6] and in experiment [7] was inactive.

For the molecule `CN1CCOCC1`, the outcome in [1], in experiment [5], in [6] and in experiment [7] was inactive.

Turning to `CCCCCCCC/C=C\CCCCCCCC(=O)OCC`, the molecule was called inactive in experiment [5], in experiment [6] and in experiment [7].

As for `CN1C(=O)c2ccccc2C1=O`, the result in [1], in [5], in experiment [6] and in experiment [7] was inactive.

For `O=c1c(O)c(-c2ccc(O)cc2)oc2cc(O)cc(O)c12`, the molecule was classed as inactive in experiment [2], in experiment [5], in experiment [3] and in experiment [7]. In addition, in experiment [4], the AC50 is 19.8 µM (active).

For the molecule `C#CC(C)(O)CC(C)C` (stereo not given), the outcome in experiment [1], in [5], in experiment [6] and in experiment [7] was inactive.

As to `C=Cc1ccc(C)cc1`, the molecule was called inactive in [1], in experiment [6] and in [7].

Take `O=C1OC(=O)c2c(Cl)c(Cl)c(Cl)c(Cl)c21`: the call in [2], in experiment [5], in experiment [6] and in experiment [7] was inactive.
